From PubChem BioAssay (NCI) come the findings set out here.

A short description of experiment [1]: NCI Yeast Anticancer Drug Screen. Data for the rad50 strain (AID 155).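 Note: 0% = growth of vehicle-only cultures of the same strain.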 To be noted: S. cerevisiae rad50 strain growth inhibition, active compounds read high. Put shortly:
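Vehicle-treated cultures provide the reference for the growth inhibition reported for compound-exposed, repair-deficient yeast.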

The nature of experiment [2]: NCI Yeast Anticancer Drug Screen. Data for the mec2-1 strain (AID 157). To be noted: S. cerevisiae mec2-1 strain, active compounds read high. Summed up: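 Readout is yeast growth inhibition, normalised to vehicle-treated controls, in the mec2-1 strain exposed to compound.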
The nature of experiment [3]: NCI Yeast Anticancer Drug Screen. Data for the sgs1 mgt1 strain (AID 161).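 Note: 0% = growth of cultures given vehicle only.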 To be noted: S. cerevisiae sgs1 mgt1 strain, active compounds read high. Put shortly:
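Growth of a repair-deficient yeast mutant was monitored after compound treatment and expressed as inhibition relative to vehicle-treated cultures.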

Experiment [4] is described as follows: NCI Yeast Anticancer Drug Screen. Data for the cln2 rad14 strain (AID 165).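 Note: 0% = growth equal to vehicle treated cultures.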 To be noted: S. cerevisiae cln2 rad14 strain, active compounds read high. Put shortly: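 Relative to vehicle controls, growth inhibition of compound-treated cln2 rad14 yeast was recorded.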
A short description of experiment [5]: NCI Yeast Anticancer Drug Screen. Data for the bub3 strain (AID 167). To be noted: S. cerevisiae bub3 mutant strain, active compounds read high. Summed up:
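Mutant yeast screening strain plus compound; vehicle-treated cultures serve as the 0% inhibition reference.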

Experiment [6] is described as follows: NCI Yeast Anticancer Drug Screen. Data for the mlh1 rad18 strain (AID 175). To be noted: S. cerevisiae mlh1 rad18 strain growth inhibition, active compounds read high. Put shortly: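 Test agents were incubated with a yeast strain of defined genotype (DNA damage repair defect). Inhibition of growth was derived by comparison with vehicle-exposed cultures.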
Setting [7] is: at 5.0 µM (retest, dose inferred, filed as 0.5).
Where [8] appears, read: at 50.0 µM (retest, dose inferred, filed as 5.0).

The panel holds about 79,000 compounds, 15% with a hit somewhere; the sample as a whole holds those more often. Calls of active or inactive are those of the source. Cut-off read from the data, not from the text of the source: active = growth inhibition above about 70%; inactive = the rest.

In the case of `O=C(CN1CCOCC1)Nc1nc(-c2ccc(Cl)cc2)cs1`, the growth inhibition in experiment [1] (setting [7]) was 66% (inactive); in experiment [1] (setting [8]), 94% (active); in experiment [1] (at 50.0 µM) it was 79.6% (active); in experiment [2] (setting [7]), 49% (inactive); in experiment [2] (setting [8]) it was 97% (active); in experiment [2] (at 50.0 µM), 53.8% (inactive). Also, the growth inhibition in experiment [3] (setting [7]) is 60% (inactive); in experiment [3] (setting [8]), 99% (active); in experiment [3] (at 50.0 µM), 86.4% (active); in experiment [4] (setting [7]) it was 46% (inactive); in experiment [4] (setting [8]), 90% (active); in experiment [4] (at 50.0 µM), 62% (inactive). Also, the growth inhibition in experiment [5] (setting [7]) was 65% (inactive); in experiment [5] (setting [8]), 67% (inactive); in experiment [5] (at 50.0 µM), 77.6% (active); in experiment [6] (setting [7]), 76% (active); in experiment [6] (setting [8]), 99% (active); in experiment [6] (at 50.0 µM) it was 85% (active).
For the compound `N#CCCN(C(=S)Nc1ccc(Cl)c(Cl)c1)C1CCCCC1`, the growth inhibition in experiment [1] (setting [7]) is 2% (inactive); in experiment [1] (setting [8]), 91% (active); in experiment [1] (at 50.0 µM), 78.9% (active); in experiment [2] (setting [7]), 0% (inactive); in experiment [2] (setting [8]), 91% (active); in experiment [2] (at 50.0 µM), 79.7% (active). The growth inhibition in experiment [3] (setting [7]) is 2% (inactive); in experiment [3] (setting [8]) it was 90% (active); in experiment [3] (at 50.0 µM) it was 86.3% (active); in experiment [4] (setting [7]), -1% (inactive); in experiment [4] (setting [8]), 83% (active); in experiment [4] (at 50.0 µM), 71.9% (active). For the same compound, the growth inhibition in experiment [5] (setting [7]) is 2% (inactive); in experiment [5] (setting [8]), 88% (active); in experiment [5] (at 50.0 µM) it was 79.2% (active); in experiment [6] (setting [7]), 3% (inactive); in experiment [6] (setting [8]), 90% (active); in experiment [6] (at 50.0 µM), 75.1% (active).
For `CCCCCCCSCC1C(=O)C23CC1CCC2C12COC(O)C1C(C)(C)C(O)CC2OC3=O` (configuration not stated), the growth inhibition in experiment [1] (setting [7]) was -19% (inactive); in experiment [1] (setting [8]) it was 98% (active); in experiment [1] (at 50.0 µM), 91.7% (active); in experiment [2] (setting [7]), 1% (inactive); in experiment [2] (setting [8]), 99% (active); in experiment [2] (at 50.0 µM), 92.2% (active). Further, the growth inhibition is -11% (inactive) in experiment [3] (setting [7]); 98% (active) in experiment [3] (setting [8]); 92.2% (active) in experiment [3] (at 50.0 µM); 9% (inactive) in experiment [4] (setting [7]); 99% (active) in experiment [4] (setting [8]); 90% (active) in experiment [4] (at 50.0 µM). Moreover, the growth inhibition in experiment [5] (setting [7]) was -4% (inactive); in experiment [5] (setting [8]), 99% (active); in experiment [5] (at 50.0 µM), 89% (active); in experiment [6] (setting [7]) it was -29% (inactive); in experiment [6] (setting [8]), 98% (active); in experiment [6] (at 50.0 µM), 63.4% (inactive).
In the case of `O=C(NCc1ccccc1)N1CCN(c2ccccc2)C1=O`, the growth inhibition in experiment [1] (setting [7]) was -3% (inactive); in experiment [1] (setting [8]), 3% (inactive); in experiment [1] (at 50.0 µM), 47% (inactive); in experiment [2] (setting [7]), -3% (inactive); in experiment [2] (setting [8]), -5% (inactive); in experiment [2] (at 50.0 µM), 2.65% (inactive). The growth inhibition in experiment [3] (setting [7]) was -3% (inactive); in experiment [3] (setting [8]), -1% (inactive); in experiment [3] (at 50.0 µM), -2.15% (inactive); in experiment [4] (setting [7]), -4% (inactive); in experiment [4] (setting [8]) it was 13% (inactive); in experiment [4] (at 50.0 µM), 36.5% (inactive). The growth inhibition is 4% (inactive) in experiment [5] (setting [7]); 12% (inactive) in experiment [5] (setting [8]); 6.95% (inactive) in experiment [5] (at 50.0 µM); -4% (inactive) in experiment [6] (setting [7]); -4% (inactive) in experiment [6] (setting [8]); 11.7% (inactive) in experiment [6] (at 50.0 µM).
For the compound `C=C(CN1CCCC1)C(=O)c1ccc(OC)cc1`, the growth inhibition is -6% (inactive) in experiment [1] (setting [7]); 22% (inactive) in experiment [1] (setting [8]); 3.25% (inactive) in experiment [1] (at 50.0 µM); 7% (inactive) in experiment [2] (setting [7]); 65% (inactive) in experiment [2] (setting [8]); 73% (active) in experiment [2] (at 50.0 µM). For the same compound, the growth inhibition in experiment [3] (setting [7]) is -8% (inactive); in experiment [3] (setting [8]), 55% (inactive); in experiment [3] (at 50.0 µM), 44.4% (inactive); in experiment [4] (setting [7]), 31% (inactive); in experiment [4] (setting [8]), 81% (active); in experiment [4] (at 50.0 µM) it was -20.4% (inactive). Moreover, the growth inhibition is -6% (inactive) in experiment [5] (setting [7]); 54% (inactive) in experiment [5] (setting [8]); -12% (inactive) in experiment [5] (at 50.0 µM); 4% (inactive) in experiment [6] (setting [7]); 71% (active) in experiment [6] (setting [8]); 46.6% (inactive) in experiment [6] (at 50.0 µM).
As for `COc1cccc2c1C(=O)c1c(O)c3c(c(O)c1C2=O)C[C@@](O)(C(=O)CO)C[C@@H]3OC1CC(N)CC(C)O1` (some centres not stated), the growth inhibition in experiment [1] (setting [7]) was 81% (active); in experiment [1] (setting [8]), 98% (active); in experiment [1] (at 50.0 µM) it was 89.3% (active); in experiment [2] (setting [7]), 24% (inactive); in experiment [2] (setting [8]), 98% (active); in experiment [2] (at 50.0 µM), 90.4% (active). For the same compound, the growth inhibition in experiment [3] (setting [7]) was 61% (inactive); in experiment [3] (setting [8]), 99% (active); in experiment [3] (at 50.0 µM), 90.1% (active); in experiment [4] (setting [7]), 63% (inactive); in experiment [4] (setting [8]) it was 98% (active); in experiment [4] (at 50.0 µM) it was 85% (active). Also, the growth inhibition in experiment [5] (setting [7]) is 76% (active); in experiment [5] (setting [8]) it was 99% (active); in experiment [5] (at 50.0 µM), 88.9% (active); in experiment [6] (setting [7]), 69% (inactive); in experiment [6] (setting [8]), 97% (active); in experiment [6] (at 50.0 µM), 92% (active).
In the case of `O=C(/C=C/c1ccccc1)c1cc2c(cc1O)OCO2`, the growth inhibition was -6% (inactive) in experiment [1] (setting [7]); 17% (inactive) in experiment [1] (setting [8]); 29.6% (inactive) in experiment [1] (at 50.0 µM); -5% (inactive) in experiment [2] (setting [7]); 3% (inactive) in experiment [2] (setting [8]); -3.2% (inactive) in experiment [2] (at 50.0 µM). Also, the growth inhibition in experiment [3] (setting [7]) is -16% (inactive); in experiment [3] (setting [8]), 9% (inactive); in experiment [3] (at 50.0 µM) it was 22.9% (inactive); in experiment [4] (setting [7]) it was 2% (inactive); in experiment [4] (setting [8]), 31% (inactive); in experiment [4] (at 50.0 µM) it was 13.8% (inactive). Also, the growth inhibition in experiment [5] (setting [7]) is 3% (inactive); in experiment [5] (setting [8]), 37% (inactive); in experiment [5] (at 50.0 µM), 18.8% (inactive); in experiment [6] (setting [7]), -16% (inactive); in experiment [6] (setting [8]), -1% (inactive); in experiment [6] (at 50.0 µM), 31.5% (inactive).
For `CC1=Nc2ccccc2/C1=C\c1c(C)[nH]c2ccccc12`, the growth inhibition is 33% (inactive) in experiment [1] (setting [7]); 96% (active) in experiment [1] (setting [8]); 83% (active) in experiment [1] (at 50.0 µM); 39% (inactive) in experiment [2] (setting [7]); 98% (active) in experiment [2] (setting [8]); 86.8% (active) in experiment [2] (at 50.0 µM). The growth inhibition was 38% (inactive) in experiment [3] (setting [7]); 97% (active) in experiment [3] (setting [8]); 85.2% (active) in experiment [3] (at 50.0 µM); 10% (inactive) in experiment [4] (setting [7]); 96% (active) in experiment [4] (setting [8]); 74.3% (active) in experiment [4] (at 50.0 µM). Besides, the growth inhibition in experiment [5] (setting [7]) is 53% (inactive); in experiment [5] (setting [8]), 97% (active); in experiment [5] (at 50.0 µM), 87.8% (active); in experiment [6] (setting [7]), 58% (inactive); in experiment [6] (setting [8]) it was 94% (active); in experiment [6] (at 50.0 µM), -32.6% (inactive).
In the case of `COc1ccc2c(c1)CCCN2CCCCCCCN1CCCCC1`, the growth inhibition in experiment [1] (setting [7]) is 13% (inactive); in experiment [1] (setting [8]), 49% (inactive); in experiment [1] (at 50.0 µM) it was 72.5% (active); in experiment [2] (setting [7]), 16% (inactive); in experiment [2] (setting [8]) it was 34% (inactive); in experiment [2] (at 50.0 µM), 45.5% (inactive). Besides, the growth inhibition in experiment [3] (setting [7]) was 26% (inactive); in experiment [3] (setting [8]), 73% (active); in experiment [3] (at 50.0 µM) it was 77.1% (active); in experiment [4] (setting [7]), 22% (inactive); in experiment [4] (setting [8]) it was 58% (inactive); in experiment [4] (at 50.0 µM), 90.2% (active). Also, the growth inhibition in experiment [5] (setting [7]) was 34% (inactive); in experiment [5] (setting [8]) it was 64% (inactive); in experiment [5] (at 50.0 µM) it was 83.5% (active); in experiment [6] (setting [7]) it was 32% (inactive); in experiment [6] (setting [8]), 73% (active); in experiment [6] (at 50.0 µM), 63.1% (inactive).
